Source: PubChem BioAssay (several laboratories)
CYP2C19 act: human CYP2C19 activators, primary screen, biochemical, luminescence; 96,000 tested, under 10 active; activation factor at 5 µM; Cytochrome P450 2C19 (Homo sapiens), P33261; recombinant CYP2C19, luciferin-H EGE luminescence; active compounds read high; 0 = fully inhibited enzyme, 1 = untreated enzyme; AID 1025, 2008;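 active = activation factor of at least 2 at 5 µM in the primary screen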;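 note: 0 = wells with 2.5 mM tranylcypromine and 1 = vehicle-only wells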
PLK1 inh: human PLK1 kinase inhibitors, primary screen, biochemical, TR-FRET. Serine/threonine-protein kinase PLK1 (Homo sapiens), P53350. recombinant PLK1 kinase, TR-FRET peptide phosphorylation. inhibition, % at 10 µM. 0.53% of 97,000 active. AID 619, 2007;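 active = inhibition of 50% or more in the single-concentration screen; inactive = inhibition below 50%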;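 note: 0% = DMSO max control and 100% = H-89 dihydrochloride min control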
Target sequence (P53350 whole entry, looked up): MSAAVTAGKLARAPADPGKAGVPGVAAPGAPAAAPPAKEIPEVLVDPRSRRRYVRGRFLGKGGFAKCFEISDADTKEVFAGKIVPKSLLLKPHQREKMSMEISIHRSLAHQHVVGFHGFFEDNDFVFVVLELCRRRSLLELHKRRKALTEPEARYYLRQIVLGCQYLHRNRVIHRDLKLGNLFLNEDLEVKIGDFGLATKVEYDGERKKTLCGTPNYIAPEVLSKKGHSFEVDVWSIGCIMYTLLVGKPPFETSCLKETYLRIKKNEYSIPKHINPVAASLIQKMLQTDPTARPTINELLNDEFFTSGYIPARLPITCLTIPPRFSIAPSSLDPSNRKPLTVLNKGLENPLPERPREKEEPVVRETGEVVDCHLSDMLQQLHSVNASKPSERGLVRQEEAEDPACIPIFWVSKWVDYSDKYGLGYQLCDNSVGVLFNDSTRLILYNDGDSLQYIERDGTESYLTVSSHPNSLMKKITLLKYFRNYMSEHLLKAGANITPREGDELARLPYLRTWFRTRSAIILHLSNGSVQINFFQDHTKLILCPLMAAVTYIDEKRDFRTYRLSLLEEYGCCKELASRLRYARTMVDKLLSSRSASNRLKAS
CYP2C9 inh: blockers of cytochrome P450 2C9 activity – biochemical, luminescence, ADME assay, primary screen. AID 777, 2007. CYP2C9 Supersomes, luciferin-H conversion. 20% of 96,000 active. inhibition, % at 5 µM;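 active = blocking of liver enzyme CYP2C9 beyond about 50% at 5 µM, limit read from the data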
CYP2C19 inh: blockers of cytochrome P450 2C19 activity – biochemical, luminescence, ADME assay, primary screen; CYP2C19 Supersomes, luciferin-H EGE luminescence, 30 min; inhibition, % at 5 µM; 21% of 96,000 active; AID 778, 2007;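 active = CYP2C19 inhibition above a set limit at 5 µM in the primary screen, cut at about 50% in these data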;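 note: plate controls were negative control wells for no effect and 2.5 mM tranylcypromine positive control for full effect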
PLK1 PBD inh: Plk1 polo box domain binding inhibitors, primary screen, biochemical, fluorescence polarization | Serine/threonine-protein kinase PLK1 (Homo sapiens), P53350 | Plk1 PBD phosphopeptide binding | inhibition, %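 (tested at about 20 µM)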 | 0.13% of 97,000 active | AID 693, 2007; in the data active = inhibition above about 34%, passing the limit was not always enough
CYP2C9 activ: human CYP2C9 activators, primary screen, biochemical, luminescence; Cytochrome P450 2C9 (Homo sapiens), P11712; recombinant CYP2C9, luciferin-H conversion; active compounds read high; factor 1 = untreated enzyme, 0 = blocked; activation factor at 5 µM; 1.4% of 96,000 active;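 active = activation factor of 2 or more for CYP2C9 at a 5 µM dose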;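 note: 0 = sulfaphenazole-blocked wells and 1 = vehicle-only wells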
PLK1 confirm: PLK1 kinase activity inhibitors, confirmation, biochemical, TR-FRET, duplicate runs; shares compounds with PLK1 inh; recombinant PLK1 kinase, TR-FRET peptide phosphorylation; inhibition, % at 10 µM; 20% of 210 active;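 active = inhibition at or above 50% in each of two repeat confirmation tests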;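 note: 0% = DMSO max control and 100% = H-89 kinase-blocked min control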
Plk1 interf: compound interference with Plk1 assay readout, artefact control for Plk1 kinase inhibitor project, biochemical, TR-FRET, compound added post-reaction. shares compounds with PLK1 inh. inhibition (interference), % at 10 µM. 210 tested, under 10 active. AID 756, 2007;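 active = both duplicate runs show 50% or greater inhibition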;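 note: 0% = DMSO max control and 100% = H-89 min control inhibited reaction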
An asterisk follows results filed as active; nt = no result shown. Sampled rows, rich in hits. Any-hit rate of the full collection: about 28%.

SMILES	CYP2C19 act	PLK1 inh	CYP2C9 inh	CYP2C19 inh	PLK1 PBD inh	CYP2C9 activ	PLK1 confirm	Plk1 interf
COc1ccccc1Nc1ncnc2nc[nH]c12	1	84*	-10	-3	-2	1.1	79*	-50
CCn1ccc(C(=O)Nc2ccc(S(=O)(=O)Nc3ccccc3OC)cc2)n1	0.2	-30	82*	81*	-5	0.2	nt	nt
Cc1ccc(OCc2ccc(C(=O)N3CCOCC3)cc2)cc1C	0.3	-5	-50	71*	8	1.5	nt	nt
OCCSc1nncn1/N=C/c1c[nH]c2ccccc12	0.9	4	30	14	-29	0.7	nt	nt
CC(C)n1nnnc1SCC(=O)NCc1ccc2c(c1)OCO2	0.5	-14	40	46	11	0.6	nt	nt
CCC(C)NC(=O)CSc1nnc(-c2ccoc2C)n1CC1CCCO1 (centres undefined)	1	0	10	4	-9	0.9	nt	nt
CCOC(=O)c1c(C)[nH]c(C(=O)COC(=O)CSCC(=O)N(CC)CC)c1C	1	-8	44	1	3	0.6	nt	nt
COc1ccc(C(=O)N2CCOCC2)cc1Br	0.9	130*	-131	8	-28	2.3*	-12	-49
COC(=O)c1nc2n(n1)C(c1ccccc1OC)C1=C(CCCC1=O)N2 (centres undefined)	0.9	nt	4	8	nt	1	nt	nt
Cn1c(Cn2cnc3ccccc32)nnc1SCc1ccccc1	0.7	-5	23	33	7	0.8	nt	nt
CCOC(=O)N1CCC(NC(=O)CS(=O)(=O)Cc2nc(-c3ccccc3C)oc2C)CC1	1	nt	19	3	nt	0.8	nt	nt
Cc1nc(SCC(=O)Nc2c(C)n(C)n(-c3ccccc3)c2=O)n[nH]1	nt	-17	nt	nt	-23	nt	nt	nt
COc1ccc(C(=O)NCC(=O)Nc2ccccc2)cc1OC	1	-12	-38	-1	-6	1.4	nt	nt
Cc1nc(NC(=O)c2ccccc2)sc1-c1csc(Nc2ccc(Cl)cc2)n1	0.6	-12	-19	45	8	1.2	nt	nt
Cc1ccc(-n2nnnc2-c2cnc3cc4c(cc3c2C)OCO4)cc1	0.8	-13	22	19	-23	0.8	nt	nt
Cc1cc(C(C#N)c2cccc(Cl)c2)n2ncnc2n1 (centres undefined)	0.7	71*	-31	29	26	1.3	63*	-55
O=C(c1oc(=O)c2ccccc2c1-c1ccccc1)N1CCC(O)CC1	0.6	78*	23	43	29	0.8	4	-52
Cc1cc(C)c2[nH]c(=O)c(C(c3nnnn3C3CCCC3)N3CCOCC3)cc2c1 (centres undefined)	1.1	nt	-10	-14	nt	1.1	nt	nt
O=C(CCC(=O)c1ccc(Cl)cc1)OCC(=O)c1ccccc1	0.9	126*	-14	8	-15	1.1	-2	-53
Cn1c(SCC(=O)c2ccccc2)nnc1-c1ccco1	nt	-7	nt	nt	-19	nt	nt	nt
O=C(CCNC(=O)c1ccc(Br)o1)NCc1ccccn1	nt	10	nt	nt	17	nt	nt	nt
Cc1ccc(-c2nn(CCC#N)cc2C=C(C#N)C#N)cc1	0.9	-7	-14	9	-17	1.1	nt	nt
CCSc1nnc(NC(=O)CSc2nnc(-c3c[nH]c4ccccc34)n2C)s1	0.7	76*	76*	30	24	0.2	-3	-46
Cc1cc(=O)n2[nH]cc(C(=O)O)c2n1	nt	-14	nt	nt	-13	nt	nt	nt
O=C(CSc1nc2ncc(Br)cc2[nH]1)Nc1ccc2c(c1)OCO2	0.3	70*	96*	72*	12	0	23	-49
SMILES	CYP2C19 act	PLK1 inh	CYP2C9 inh	CYP2C19 inh	PLK1 PBD inh	CYP2C9 activ	PLK1 confirm	Plk1 interf
COC(=O)c1c(-c2ccc(Br)cc2)noc1N	0.2	77*	50	78*	6	0.5	63*	-51
CCOc1ncccc1C(=O)Nc1ccc(Cl)cc1	0.9	-7	23	7	-1	0.8	nt	nt
COc1cccc(-c2nc(CS(=O)CC(=O)NCc3ccccc3)c(C)o2)c1 (centres undefined)	0.5	72*	58*	54*	-5	0.4	-1	-47
COc1cccc(-c2nnc(SCC(=O)Nc3ccc(S(N)(=O)=O)cc3)n2C)c1	1	110*	38	3	-30	0.6	-8	-54
Cc1csc(C2=C(O)CN(c3ccc4c(c3)OCCOCCOCCOCCO4)C2=N)n1	1	-9	3	3	-8	1	nt	nt
Cc1nc2sc3c(c2c(=O)o1)CCCC3	1	-19	14	-1	6	0.9	nt	nt
N#CCC(=O)Nc1sc2c(c1C(N)=O)CCCC2	nt	70*	nt	nt	-19	nt	-4	-54
CCc1sc(NC(=O)COC)nc1-c1ccccc1	0.2	-7	57*	75*	4	0.4	nt	nt
COc1ccc(/C=N/n2c(C)cc(C)c(C(N)=O)c2=O)cc1	1	-2	0	-1	-11	1	nt	nt
CCc1nnc(NC(=O)CN2CCN(C3CCCCC3)CC2)s1	1.1	-2	-9	-12	-24	1.1	nt	nt
Cc1ccccc1NC(=O)c1ccc(S(=O)(=O)N(C)C)cc1	nt	72*	nt	nt	-2	nt	-12	-59
CC(=O)N1CCCc2cc(S(=O)(=O)N(CC(C)C)CC(C)C)ccc21	0.9	nt	2	9	nt	1	nt	nt
COc1cccc(C2CC(c3ccc(Cl)cc3Cl)n3nc(N)nc3N2)c1 (centres undefined)	0.1	75*	17	90*	-28	0.8	-6	-51
CN=c1scc(C)n1/N=C/c1ccc(O)c(O)c1O	0.9	82*	2	14	22	1	85*	70*
COC(=O)c1ccc(CSc2nnc(-c3c[nH]c4ccccc34)n2C)o1	0.1	71*	78*	93*	5	0.2	-13	-55
CC1(C)CC(=O)C(C=NCCc2ccccn2)=C(O)C1	0.9	-6	-6	15	8	1.1	nt	nt
CCOc1ccc(N2Nc3n[nH]c(N)c3N2)cc1	nt	78*	nt	nt	-3	nt	68*	-51
